The source of these data is PubChem BioAssay (Tox21).

Structures are written as SMILES. Values joined by “and” are separate entries in the source; they are usually repeats but may differ in a detail not shown here. Equal values may be shown once. Results filed as inconclusive are left out. Where a structure was tested more than once in an assay, its records may differ in their call. Active and inactive are the calls of the source. The call rests on the fitted dose curve. Starred links: 1 amine or outer side, 2 acyl side, 3 side chain; linkers in the order of their positions; H or OH if unused. Positions of bridges follow the written chain, without caps; N, C: chain ends. Non-standard residues stand in square brackets, D forms with d. Residues, ends and D or L forms follow the SMILES beside them. Chains are numbered I, II in the order given. Actinocin(9to1) = Cc1c2oc3c(C)ccc(C(=O)[*:1])c3nc-2c(C(=O)[*:2])c(N)c1=O; NMeV = CN[C@H](C(=O)O)C(C)C; Sar = CNCC(=O)O
On the % scale 0 is the no-effect control and ±100 the full control effect; potency means the concentration at half of the fitted maximal effect.

The nature of this assay: qHTS assay for small molecule agonists of the p53 signaling pathway - cell viability (AID 651633). Further: nearly all actives have a fitted effect of over 30% in size.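 On activity change, negative = cytotoxicity: p53RE-bla HCT reporter cells with a stable beta-lactamase p53 reporter.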 Particulars: p53RE-bla HCT-116 viability, ATP luminescence, 16 h; series mostly up to 83.3 µM; activity change, negative = cytotoxicity: at the top concentration. From the text:
National Center for Advancing Translational Sciences [NCATS]
NIH Chemical Genomics Center [NCGC]
U.S. Environmental Protection Agency [EPA]
National Institutes of Environmental Health Sciences [NIEHS]
National Toxicology Program [NTP]
U.S. Food and Drug Administration [FDA]
p53, a tumor suppressor protein, is activated following cellular insult, including DNA damage and other cellular stresses. The activation of p53 regulates cell fate by inducing DNA repair, cell cycle arrest, apoptosis, or cellular senescence. The activation of p53, therefore, is a good indicator of DNA damage and other cellular stresses. […] The activation of the reporter gene under culture conditions can be detected by fluorescence intensity. This cell line was used to screen the Tox21 compound library in a 1536-well plate format and to identify agonists that activate the p53 signaling pathway.
Tox21 Assay Protocol Summary:
The p53RE-bla cells were dispensed at 4,000 cells/5 ul/well in 1536-well black wall/clear bottom plates using a Multidrop dispenser. After the assay plates were incubated at a 37 C/5% CO2 incubator for 5 hours, 23 nL of compounds dissolved in DMSO, positive controls or DMSO only was transferred to the assay plate by a pin tool. The plates were incubated at 37 C for 16 hours. After 1 uL of LiveBLAzerTM B/G FRET substrate was added using a Flying Reagent Dispenser, the plates were incubated at room temperature for 2 hours, and fluorescence intensity was measured by an Envision plate reader.
For cell viability readout that measures cytotoxicity, 4 ul/well of CellTiter-Glo reagent was added into the assay plates using a Flying Reagent Dispenser. After 30 min incubation at room temperature, the luminescence intensity in the plates was measured using a ViewLux plate reader.
Background: qHTS replaces the single test concentration by a dilution series.
Consider `CC(C)(C)c1ccc(O)c(C(C)(C)C)c1`, for which the Potency is 60.9 µM (active) and 48.6 µM (active).
The same measure, in the same setting: the value for `CCCOC(=O)c1cc(O)c(O)c(O)c1` was “inactive”; that for `CNCCC(Oc1ccc(C(F)(F)F)cc1)c1ccccc1` (stereo not given) was 60.3 µM (active); that for `O=C(O[C@@H]1Cc2c(O)cc(O)cc2O[C@@H]1c1cc(O)c(O)c(O)c1)c1cc(O)c(O)c(O)c1` was “inactive”.
Turning to `CC(=O)Nc1ccc(C(=O)CCl)cc1`, the Potency result is “inactive and 30.6 µM (active)”.
In the case of `COC(c1ccccc1)(c1ccccc1)[C@H](Oc1nc(C)cc(C)n1)C(=O)O`, the “activity change, negative = cytotoxicity” value is -13.7% (inactive).
As for `BrC1CCC(Br)C(Br)CCC(Br)C(Br)CCC1Br` (stereo not given), the Potency is 15.3 µM (active) and 25.9 µM (active).
The same measure, in the same setting: for `COc1ccc(CCN(C)CCCC(C#N)(c2ccc(OC)c(OC)c2)C(C)C)cc1OC` (stereo not given) the value was “inactive”.
For `CC(C)(O)CCC(C)(C)O`, the “activity change, negative = cytotoxicity” value was 25.1% [at 95.3 µM] (inactive).
As to `Cc1c2oc3c(C)ccc(C(=O)N[C@@H]4C(=O)N[C@H](C(C)C)C(=O)N5CCC[C@H]5C(=O)N(C)CC(=O)N(C)[C@@H](C(C)C)C(=O)O[C@@H]4C)c3nc-2c(C(=O)N[C@@H]2C(=O)N[C@H](C(C)C)C(=O)N3CCC[C@H]3C(=O)N(C)CC(=O)N(C)[C@@H](C(C)C)C(=O)O[C@@H]2C)c(N)c1=O` (I: T[dV]P[Sar][NMeV] / II: T[dV]P[Sar][NMeV]; ester I:1-I:C, II:1-II:C; linker I:N-II:N via Actinocin(9to1)), the Potency entry is “inactive”.
Turning to `CCOc1ccc2c(c1)C(C)=CC(C)(C)N2`, the Potency result is “inactive”.
`CC[C@H]1CN2CCc3cc(OC)c(OC)cc3[C@@H]2C[C@@H]1C[C@H]1NCCc2cc(OC)c(OC)cc21`: the “activity change, negative = cytotoxicity” value is -28.9% [at 95.3 µM] (inactive).
For `CCN(CC)CCOc1ccc(/C(=C(\Cl)c2ccccc2)c2ccccc2)cc1`, the Potency is 29.8 µM (active) and 49.6 µM (active).
For the compound `CC(C)CCOC(=O)c1ccc(N(C)C)cc1`, the “activity change, negative = cytotoxicity” value is -6.01% (inactive).
On the same count and under the same terms, for `CCN1CCCC1CNC(=O)c1cc(S(=O)(=O)CC)c(N)cc1OC` (stereo not given) the value was 13.8% (inactive).
Still for that read-out and setting: the value for `CCCC(=O)c1ccccc1` was 15.9% (inactive); that for `NCCCCCC(=O)O` was -11.6% [at 39.1 µM] (inactive).
As to `NCCO`, the Potency result was “inactive”.
As to `C=C(C)C(=O)O`, the Potency result was “inactive”.
As to `c1ccc2c(c1)CCCC2C1=NCCN1` (stereo not given), the “activity change, negative = cytotoxicity” value is 8.51% (inactive).
For the compound `O`, the Potency result is “inactive”.
In the case of `CCC(CO)(CO)COCC(CC)(CO)CO`, the “activity change, negative = cytotoxicity” value is 10.4% (inactive).
Regarding `C=CC(=O)OCCCCCCCC`, the “activity change, negative = cytotoxicity” value is -12.2% (inactive).
On the same count and under the same terms, the value for `Clc1ccc2c(c1)C(N1CCNCC1)=Nc1ccccc1O2` was -0.472% (inactive); that for `Cc1scc2c1N(C(=O)CN1CCN(C)CC1)c1ccccc1NC2=O` was 14.2% (inactive).
Regarding `CCCCCC(=O)O[C@]1(C(C)=O)CC[C@H]2[C@@H]3CCC4=CC(=O)CC[C@]4(C)[C@H]3CC[C@@]21C`, the Potency is 26.6 µM (active) and 54.1 µM (active).
Consider `C=C(C)C1CC=C(C)C(OC(C)=O)C1` (stereo not given), for which the Potency result was “inactive”.
For the compound `Cc1cccc2n[nH]nc12`, the Potency entry was “inactive”.
For `Cc1cc(Cc2cc(C)cc(C(C)(C)C)c2O)c(O)c(C(C)(C)C)c1`, the Potency was 13.8 µM (active) and 17.2 µM (active).
For the compound `CC(C)CCOCc1ccccc1`, the “activity change, negative = cytotoxicity” value was 10.4% (inactive).
Still for that read-out and setting: for `O=Cc1ccc(Cl)cc1` the value was 20% (inactive); for `O=C(O)CCc1ccccc1`, 16.4% (inactive).
Consider `NC(N)=Nc1nc(CSCC/C(N)=N/S(N)(=O)=O)cs1`, for which the Potency result is “inactive”.
Regarding `CCCNC(C)C(=O)Nc1ccccc1C` (stereo not given), the “activity change, negative = cytotoxicity” value is 13.2% (inactive).
Same read-out and setting: the value for `CCC[C@H](N[C@@H](C)C(=O)N1[C@H](C(=O)O)C[C@@H]2CCCC[C@@H]21)C(=O)OCC` was -4.87% (inactive).
Take `CC(C)(C)c1cc(C(C)(C)C)c(O)c(C(C)(C)C)c1`: the Potency is 34.4 µM (active).
With `N[C@@H]1CONC1=O`, the “activity change, negative = cytotoxicity” value was 13.7% (inactive).
With `CC(N)=O`, the “activity change, negative = cytotoxicity” value is 10.5% [at 260 µM] (inactive).
Still for that read-out and setting: for `O=C1NCC2(CCN(CCc3ccccc3)CC2)O1` the value was 8.38% (inactive).
As for `Cc1cccc(O)c1C`, the Potency entry was “inactive”.
